Only a selection was taken, and hits are over-represented in it overall.
12-LOX inh: ALOX12 (human) lipoxygenase inhibition; P18054; Potency, µM (series often up to 108 µM), inactives show at the highest dose activity change, negative = inhibition, most hits filed as inhibitors; 1.1% of 580,000 active; purified 12hLO, xylenol orange hydroperoxide absorbance; AID 1671190; also: potency is read from the fitted curve at half-maximal effect
Target sequence (P18054 whole entry, looked up): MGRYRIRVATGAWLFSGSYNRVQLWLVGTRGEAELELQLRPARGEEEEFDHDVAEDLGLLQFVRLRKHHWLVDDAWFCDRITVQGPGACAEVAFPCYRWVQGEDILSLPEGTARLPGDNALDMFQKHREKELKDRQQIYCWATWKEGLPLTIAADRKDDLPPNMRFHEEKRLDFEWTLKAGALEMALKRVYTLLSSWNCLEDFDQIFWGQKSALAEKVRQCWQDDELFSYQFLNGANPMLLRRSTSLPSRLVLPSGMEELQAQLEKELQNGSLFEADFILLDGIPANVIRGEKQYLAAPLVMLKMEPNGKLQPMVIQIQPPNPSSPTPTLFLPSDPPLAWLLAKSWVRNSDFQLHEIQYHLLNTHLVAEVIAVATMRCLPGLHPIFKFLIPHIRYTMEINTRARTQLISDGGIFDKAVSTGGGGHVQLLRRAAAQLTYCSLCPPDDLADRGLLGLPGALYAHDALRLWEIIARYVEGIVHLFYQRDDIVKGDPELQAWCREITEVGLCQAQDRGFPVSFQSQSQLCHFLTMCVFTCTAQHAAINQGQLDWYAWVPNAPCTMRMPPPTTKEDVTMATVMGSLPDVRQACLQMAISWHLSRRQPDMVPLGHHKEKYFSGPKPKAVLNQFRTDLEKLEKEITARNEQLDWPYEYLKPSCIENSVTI
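Purified human 12hLO at 150 nM in 25 mM Hepes, 0.01% Triton X-100, pH 7.0, preincubated 15 min at room temperature with compound. Reaction started with 40 uM arachidonic acid, 30 min at room temperature. Hydroperoxide measured by Fe-xylenol orange, 573/405 nm absorbance ratio.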
TDP1 cell CPT: growth inhibition of DT40 Tdp1-/-;hTDP1 cells with camptothecin (screen for TDP1 inhibitors) | chicken DT40 Tdp1-/-;hTDP1 cells + 20 nM CPT, ATP luminescence, 48 h | Potency, µM (top dose mostly 46.2 µM), without a hit: at the top dose activity change, negative = growth inhibition, actives largely listed as inhibitors | 12% of 420,000 active | AID 686979; also: potency is read from the fitted curve at half-maximal effect; nearly all actives have a fitted effect of over 55% in size
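Chicken DT40 Tdp1-/- cells complemented with human TDP1, 400 cells/well, exposed to compounds plus 20 nM camptothecin for at least 48 h at 37 C; viability read as ATP content by CellTiter-Glo luminescence.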
HT1080-NT tox: kills 2HG-producing HT-1080-NT fibrosarcoma cells. HT-1080-NT fibrosarcoma viability, CellTiter-Glo ATP luminescence, 48 h. Potency, µM (doses to about 46.1 µM), for inactives: at the top dose activity, negative = less viability, usual class: cytotoxic. 1.6% of 360,000 active. AID 686970;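 also: NT is the 2HG producing partner of a matched IDH1 knockdown line; potency is read from the fitted curve at half-maximal effect; 0% = DMSO-treated cells and -100% = media-only wells without cells; nearly all actives have a fitted effect of over 55% in size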
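A 48-hour cytotoxicity screen used HT-1080-NT cells plated 2 hours before compound delivery. ATP-based CellTiter-Glo luminescence measured viability, normalized to DMSO and no-cell controls.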
TDP1 cell noCPT: qHTS for Inhibitors of human tyrosyl-DNA phosphodiesterase 1 (TDP1): qHTS in cells in absence of CPT | 15% of 420,000 active | Potency, µM (titrated, usually from 46.2 µM), for inactives: at the top dose activity change, negative = growth inhibition, actives largely listed as inhibitors | DT40 Tdp1-/- hTDP1 cells, no CPT, ATP luminescence, 48 h; also: potency is read from the fitted curve at half-maximal effect; nearly all actives have a fitted effect of over 55% in size
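Stably hTDP1-transfected Tdp1-null chicken DT40 cells were treated with library compounds minus camptothecin and grown for at least 48 hr at 37 °C, after which cellular ATP was quantified by luminescence.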
IL-1B inflam inh: blocks inflammasome-driven IL-1 beta release. THP-1 LPS/ATP IL-1B secretion, AlphaLISA, 16 h; stronger effect = lower value. activity change, % at 57.5 µM. 4.7% of 360,000 active; in the data active = activity change below about -50%; inconclusive = mostly about -30% to -49%
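THP-1 cells pretreated 1 hr with compounds (up to 57.5 uM final), then stimulated with LPS (250 ng/mL final) plus ATP (1.25 mM final); secreted IL-1B measured by AlphaLISA after 16 hr, decreased signal indicating inhibition.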
HT1080 IDH1KD tx: toxicity to HT-1080 IDH1 knockdown cells (counter line) | HT-1080 IDH1 knockdown viability, ATP luminescence, 48 h | Potency, µM (highest dose often 46.1 µM), for the others: top-dose activity, negative = toxicity, actives largely listed as cytotoxic | 2% of 360,000 active | AID 686971;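 also: potency is read from the fitted curve at half-maximal effect; 0% = DMSO wells and -100% = cell-free medium wells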
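CellTiter-Glo luminescence after 48 h compound exposure at 37 degrees C of IDH1-knockdown HT-1080 cells in 5% FBS RPMI. %Activity scaled between DMSO wells and cell-free media wells, with curves fitted and assigned curve classes.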
* marks the source's active call; other numbers are inactive results; ? = inconclusive; . = no result shown; [ ] = another dose, or the depositor's remark. Unless noted, calls follow the shape of the dose curve; as a rule, active = well fitted curve in the direction sought with a large enough effect; inconclusive = small, poorly fitted or top-dose-only effect, or another doubt; inactive = no such curve, though single readings can be large; an effect the other way counts as inactive or inconclusive. Unless noted, % is scaled to controls: 0 for no effect and ±100 for the full control effect.

SMILES	12-LOX inh	TDP1 cell CPT	HT1080-NT tox	TDP1 cell noCPT	IL-1B inflam inh	HT1080 IDH1KD tx
CCOC(=O)C1CCC(CN(Cc2ccc(Cl)cc2)S(=O)(=O)c2cccc(Cl)c2C)CC1 (stereo not given)	-17%	23µM*	.	18µM*	.	.
COc1cc(OC)c(/C=C/c2cc3c4ccccc4ccc3[n+](C)c2)c(OC)c1	.	-117%	.	?	.	.
CSc1ccc(CCNC(=O)C2CCN(c3nc4ccccc4nc3C(F)(F)F)CC2)cc1	?	15µM*	.	12µM*	.	.
COc1ccc(-c2cc3c(SCC(=O)N4CCN(c5ccc(F)cc5)CC4)nccn3n2)cc1	-3%	.	.	.	.	.
Nc1c(N(CCC2=CCCCC2)C(=O)Cc2ccc(F)cc2)c(=O)[nH]c(=O)n1Cc1ccccc1	-27%	?	-4%	?	7	-7%
COc1cc2ccccc2cc1C(=O)N1CCN(c2nc3c(F)cc(F)cc3s2)CC1	-15%	21µM*	.	8.2µM*	.	.
COc1ccc(-c2c3c(nc4sc(C(=O)Nc5cc(C)on5)c(N)c24)CCC3)cc1	25%	-21%	20%	?	-88*	?
Cc1ccc(C(C(=O)NC2CCCCC2)N(C(=O)c2cnccn2)c2cccs2)cc1 (stereo not given)	-15%	.	.	.	.	.
COc1ccc(C(O)c2ncc(-c3ccc(Cl)cc3)[nH]2)cc1 (stereo not given)	?	?	-9%	-21%	-3	-11%
CN1CCN(c2ncnc3c2c(-c2ccccc2)cn3-c2ccc(F)cc2)CC1	-29%	18µM*	23µM*	5.2µM*	-207*	23µM*
CCCCS(=O)(=O)N[C@@H]1CN(Cc2ccncc2)C[C@H]1CN(C)C	61%	.	.	.	.	.
Cc1[nH]c2ccccc2c1C1=NNC(=Nc2ccc(F)cc2)SC1	?	?	-26%	?	-66*	-24%
CCSC(=S)c1c(C)[nH]n(-c2ccccc2)c1=O	-22%	15µM*	?	13µM*	-22	?
COc1cccc(CNC(=O)Cc2ccc(NC(=O)N3CCCCc4ccccc43)cc2)c1OC	-19%	-10%	.	18µM*	.	.
CC(C)c1nc2sc(C(=O)O)c(N)c2c2c1CCCC2	-22%	10%	3%	-18%	0	-2%
Fc1ccc(NC(=S)Nc2ccc3nccnc3c2)cc1	?	16µM*	5%	18µM*	-2	7%
COc1ccc(N2CCN(C(=O)CSc3nnc(-c4cccnc4)n3-c3ccc(F)cc3)CC2)cc1	-19%	?	-4%	21µM*	-18	11%
O=C(CCCN1C(=O)C(c2ccccc2)Oc2cccnc21)NCc1ccccc1Cl (stereo not given)	0%	?	3%	?	-13	7%
O=C(c1ccc(Cl)cc1)C1CCN(C(=O)c2ccc(F)cc2)CC1	-4%	21µM*	-29%	10µM*	-5	8%
Cc1cccc(C)c1NC(=O)COC(=O)c1c2c(nc3ccccc13)/C(=C\c1ccc3c(c1)OCO3)CCC2	-13%	?	-12%	18µM*	13	-2%
CC(C)C[C@H]1CNC(=S)N1CC1CCCN1C[C@H](CC(C)C)N1C[C@H](Cc2ccc(O)cc2)N(CC2CCCCCC2)C1=S (stereo not given in full)	?	23µM*	-2%	18µM*	-5	-3%
CCc1ccc(NC(=O)N2CCN(S(=O)(=O)c3cc4c(cc3Cl)NC(=O)C(C)O4)CC2)cc1 (stereo not given)	2%	.	.	.	.	.
CCN(C(=O)Cn1ccn2nc(-c3ccccc3)c(CO)c2c1=O)c1ccccc1	71%	.	.	.	.	.
CCc1nc2c(c(-c3ccc(Cl)cc3)n1)CCN(CC1CC1)CC2	42%[176 µM]	.	.	.	.	.
CC1CCN(C(=O)c2[nH]cnc2C(=O)N2CCN(c3ccccc3)CC2)CC1	-1%	-15%	3%	-14%	16	16%
SMILES	12-LOX inh	TDP1 cell CPT	HT1080-NT tox	TDP1 cell noCPT	IL-1B inflam inh	HT1080 IDH1KD tx
COc1cccc(C(=O)N2c3cc(C)ccc3C(C)(c3ccccc3)CC2(C)C)c1 (stereo not given)	-11%	?	.	15µM*	.	.
N=C1C(c2nc3ccccc3s2)=C(O)CN1Cc1ccccc1	0%	7.3µM*	?	4.6µM*	0	?
COC(=O)C(NC(=O)CCc1c(C)nc2cc(-c3cccc(F)c3)nn2c1C)C(C)C (stereo not given)	-12%	?	.	18µM*	.	.
O=C(Nc1ccccc1Cl)c1cc(S(=O)(=O)N2CCC3(CC2)OCCO3)ccc1F	0%	?	2%	?	-13	-2%
CCOC(=O)C(Cc1ccccc1)NC(=O)CNC(=O)CNC(=O)OCc1ccccc1 (stereo not given)	-12%	-3%	-19%	-23%	-88*	-7%
COc1ccc(S(=O)(=O)NCc2ccco2)cc1NC(=O)c1ccccc1	-5%	?	-26%	?	-12	?
O=C(Nc1cccc(C(F)(F)F)c1)c1ccc(F)c(S(=O)(=O)N2CCc3ccccc3C2)c1	-14%	15µM*	.	13µM*	.	.
CC(C)(C)c1ccc(C(=O)NNC(=S)NCc2ccco2)cc1	114%	?	-2%	23µM*	15	-13%
Cc1cc(S(=O)(=O)N2CCOCC2)ccc1OCC(=O)Nc1ccccc1F	-14%	2%	-1%	15%	18	1%
O=[N+]([O-])c1cc([N+](=O)[O-])c(Oc2cc(F)cc(F)c2)cc1NN1CCCCC1	9%	18µM*	2%	-24%	21	5%
CCc1ccc(-c2nc(CN3CCC(C(=O)NCc4ccc(F)cc4)CC3)c(C)o2)cc1	-25%	?	-8%	?	-19	3%
CN(C)c1cc[n+](CC(=O)Nc2ccc(OC(F)F)cc2)cc1	?	23µM*	-20%	15µM*	-12	?
COc1ccc(S(=O)(=O)N(Cc2ccccc2)c2ccccc2C(=O)N2CCOCC2)cc1	-2%	?	23µM*	?	72	?
CCc1ccc(NS(=O)(=O)c2c(-c3ccccc3)csc2C(=O)OC)cc1	-15%	?	.	23µM*	.	.
CC(Oc1ccc(F)cc1)C(=O)Nc1cc(S(=O)(=O)N2CCCCC2)ccc1N1CCOCC1 (stereo not given)	?	-8%	0%	16µM*	3	-1%
O=C(O)CCC(=O)Nc1cccc(-c2csc(-c3ccccc3)n2)c1	-20%	-17%	-1%	?	11	0%
COC(=O)c1ccc(NC(=S)NCCc2cccc(C)c2)cc1	?	?	9%	?	181	0%
CC(=O)NC(C(=O)NCc1ccc(C)cc1)C1CCCC1 (stereo not given)	0%	.	.	.	.	.

From PubChem BioAssay
